Compounds with a hit are over-represented: about 1.8% of the library has one in this group of screens.
PME-1 primary = blocks human protein phosphatase methylesterase 1; Q9Y570; recombinant PME-1, FP-Rh probe fluorescence polarization; inhibition, % at 5.9 µM; 0.53% of 320,000 active; AID 2130;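 active = inhibition above the campaign mean of all compounds plus 3 SD, cut at about 26% in these data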;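 note: competitive labeling of PME-1 active site by serine hydrolase directed probe; 0% = PME-1 with DMSO and 100% = wells lacking PME-1 enzyme; inhibitors block probe labeling so polarization falls and inhibition rises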
LYPLA1 counter = LYPLA1 (human) inhibition in PME1 counter-screen | O75608 | recombinant LYPLA1, FP-Rh probe fluorescence polarization | inhibition, % at 5.9 µM | 0.16% of 320,000 active | AID 2174;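 active = inhibition above the mean of all tested compounds plus 3 SD, set per campaign, cut at about 14% in these data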;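 note: inhibitors block serine hydrolase probe labeling of LYPLA1 so polarization falls; 0% = enzyme with DMSO and 100% = wells lacking LYPLA1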
Target sequence (O75608 whole entry, looked up): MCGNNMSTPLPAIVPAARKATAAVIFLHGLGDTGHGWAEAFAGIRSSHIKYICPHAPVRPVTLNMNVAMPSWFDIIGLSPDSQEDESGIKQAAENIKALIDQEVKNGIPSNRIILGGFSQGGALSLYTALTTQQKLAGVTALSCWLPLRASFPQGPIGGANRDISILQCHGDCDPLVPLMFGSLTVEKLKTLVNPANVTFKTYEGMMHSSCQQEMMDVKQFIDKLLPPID
GSTO1 counter = GSTO1 inhibition, counter-screen for RBBP9 inhibitors; AID 1974; 1.1% of 300,000 active; inhibition, % at 5.96 µM; P78417; recombinant GSTO1, activity-based probe fluorescence polarization;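 active = inhibition above the campaign mean inhibition plus 3 SD, cut at about 35% in these data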;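 note: 0% = GSTO1-1 with DMSO and 100% = wells lacking GSTO1-1 enzyme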
Fam108B counter = blocks mouse Fam108B hydrolase in RBBP9 counter-screen; 0.33% of 300,000 active; recombinant Fam108B, FP-Rh probe fluorescence polarization; AID 1947; inhibition, % at 9.51 µM;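 active = inhibition above the screen mean inhibition plus 3 SD, computed separately per campaign, cut at about 18% in these data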;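 note: inhibitors lower polarization as less probe binds the enzyme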
LYPLA2 counter = blocks human lysophospholipase 2, a PME1 counter-screen. recombinant LYPLA2, FP-Rh probe fluorescence polarization. inhibition, % at 5.9 µM. 0.38% of 320,000 active. AID 2177;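 active = inhibition above the screen-wide mean plus 3 SD, limit set per campaign, cut at about 26% in these data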;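 note: 0% = LYPLA2 with DMSO and 100% = wells lacking LYPLA2 enzyme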
Target sequence (O95372 whole entry, looked up): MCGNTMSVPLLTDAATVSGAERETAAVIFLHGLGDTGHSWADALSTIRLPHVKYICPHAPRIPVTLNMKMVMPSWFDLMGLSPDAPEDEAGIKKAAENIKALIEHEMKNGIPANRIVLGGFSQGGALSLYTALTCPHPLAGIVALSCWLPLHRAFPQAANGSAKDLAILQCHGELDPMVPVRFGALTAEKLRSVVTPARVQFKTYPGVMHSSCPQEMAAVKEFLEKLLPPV
PAD4 FP inh = inhibitors of human PAD4; recombinant PAD4, RCA probe fluorescence polarization; inhibition, % at 6.36 µM; AID 485272; 0.41% of 330,000 active;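 active = percent inhibition above a cutoff equal to the mean of all tested compounds plus 3 SD, cut at about 15% in these data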;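 note: 0% = PAD4 with RCA probe and DMSO and 100% = probe without PAD4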
Starred values were filed as active, the others as inactive; / = not tested or not shown.

SMILES	PME-1 primary	LYPLA1 counter	GSTO1 counter	Fam108B counter	LYPLA2 counter	PAD4 FP inh
CN1CCN(S(=O)(=O)c2ccc(Sc3nnnn3-c3ccccc3)c([N+](=O)[O-])c2)CC1	1	4	6	4	3	2
C/C(=N/Nc1ccc(C(=O)O)cc1)c1ccc(O)c(O)c1O	-13	-4	45*	-2	-7	2
O=c1cc(/N=C/c2coc3c(ccc4ccccc43)c2=O)[nH]c(=S)[nH]1	-3	-3	42*	1	2	-1
COc1ccc(/C=N/Nc2cc(N(C)C)nc(N(C)C)n2)cc1	6	-2	52*	0	-1	-9
Fc1ccc2[nH]c3c(N4CCN(c5ccccc5)CC4)ncnc3c2c1	46*	0	1	16	1	-1
C/C=C/C=C/C(=O)N1CC[C@]23c4ccccc4N[C@H]4N(C)c5cccc6c5[C@]42CCN([C@H]6C2OC2(C)C)[C@H]13 (some centres undefined)	0	1	37*	4	7	5
COc1ccc2nc(C)cc(SCC(=O)N/N=C/c3ccc(O)cc3O)c2c1	-4	-5	-1	-2	-10	13
N#CC1=C(N)C(C#N)(C#N)C(c2cccnc2)C2CC(c3ccccc3)CC=C12 (centres undefined)	54*	-3	4	2	6	-4
O=C(CCc1nc(-c2ccccc2)no1)NCc1ccccc1CN1CCOCC1	-3	3	/	/	4	-6
Cc1noc(C)c1NC(=O)N(C)C[C@H]1Oc2ccc(NC(=O)CCC(F)(F)F)cc2C(=O)N([C@H](C)CO)C[C@@H]1C	/	/	/	/	/	4
CN(C)Cc1c(O)ccc2c3c(c(=O)oc12)CCCCC3	0	-3	3	3	-2	2
Cc1cc([N+](=O)[O-])ccc1-c1ccc(C2Nc3ccccc3C(=O)N2O)o1 (centres undefined)	37*	-7	-27	-1	-7	2
O=C(c1cc(COc2ccc(F)cc2Cl)on1)N1CCCCCC1	-1	3	-1	1	7	-5
Cc1ccc(C)c(NC(=O)CN(C)C(=O)c2cc(C3CC3)nn2-c2ccccc2)c1	/	/	/	/	/	-3
O=C1c2cccc3c(N4CCCCC4)ccc(c23)C(=O)N1c1cccc(O)c1	27*	-22	-18	-22	-28	-23
Cc1ccc(S(=O)(=O)Nc2cc(C(C(=O)OC(C)C)C(=O)C(F)(F)F)c(O)c3ccccc23)c(C)c1 (centres undefined)	11	-7	44*	5	-15	8
CC(C)c1ccc(NC2CCCN(C(=O)c3ccc(N4CCOCC4)cc3)C2)cc1 (centres undefined)	4	4	-1	2	0	2
CC(C)Oc1cccc(C(=O)Nc2ccc(Br)cc2F)c1	-3	-7	-5	-1	-3	0
OCCNc1c2ccccc2nc2c(F)c(F)c(F)c(F)c12	9	1	-54	5	2	4
CC(=O)c1sc2nc(-c3ccco3)ccc2c1N	-7	2	39*	16	6	-4
COc1ccc(S(=O)(=O)N2CCCN(CC(=O)Nc3ccc(OC)c(Cl)c3)CC2)cc1	-2	-2	36*	1	-2	2
CC(=O)Nc1ccc(NC(=O)Cc2ccc(-c3ccccc3)cc2)cc1	-8	-4	0	-8	-8	-6
CN(c1ccccc1)S(=O)(=O)c1cccc(NC(=O)c2ccc(Cl)c([N+](=O)[O-])c2)c1	/	/	/	/	/	-11
O=C(NC1=C(Nc2ccc(F)cc2)C(=O)c2ccccc2C1=O)c1ccc(Cl)cc1	3	-2	22	11	1	-8
CCN(CC)c1ccc(N=Cc2ccccc2[N+](=O)[O-])cc1	5	4	69*	7	4	8
SMILES	PME-1 primary	LYPLA1 counter	GSTO1 counter	Fam108B counter	LYPLA2 counter	PAD4 FP inh
Cc1ccc(NC(=O)COn2nnc3ccc(S(=O)(=O)N(C)C)cc32)cc1F	-1	-4	36*	-7	-3	2
Cc1ccc(Cn2ccsc2=NC(=O)CCl)cc1	0	0	84*	-6	4	3
CC(=O)Nc1cc(OC(C)=O)c2nonc2c1OC(C)=O	63*	81*	89*	76*	95*	83*
Cn1c(=O)oc2cc(S(=O)(=O)NC3CCN(Cc4ccccc4)CC3)ccc21	-8	-2	37*	-2	0	-3
O=C1CCCC2=C1C(c1ccc(O)c(O)c1)c1c(ccc3ncccc13)N2 (centres undefined)	-22	-14	75*	-3	-27	-9
CC(=NC1CC1)c1c(-c2ccccc2)[nH]n(-c2nc3ccccc3s2)c1=O	-8	-3	-1	-6	-7	5
Cc1nn(C)c2ncc(C(=O)c3ccccc3O)cc12	5	11	0	-2	6	2
CC(=O)Nc1ccc(C(=O)NNC(=O)Cc2ccccc2)cc1	-7	-2	0	5	0	-1
Cc1cc(Br)ccc1N=C1NC(=O)CS1	60*	1	4	-2	-1	3
COC1=C(Nc2ccccc2)C(=O)c2ccccc2C1=O	16	3	49*	6	3	-12
CCN(CC)C(=S)Sc1c(-c2ccccc2)c2cc(Cl)ccc2[nH]c1=O	35*	-3	-2	9	-3	2
CCOc1ccc(-c2ncncc2-c2ccc(OC)c(OC)c2)c(O)c1	-5	-1	11	2	-2	4
CC(C)(C)c1cc[n+](-c2[nH]c(=O)sc2/C=N/N=C(\[O-])c2cccnc2)cc1	5	-2	-1	0	14	-1
CC(=O)N1N=C(c2ccco2)CC1c1cccs1 (centres undefined)	3	1	4	6	6	-3
CC(C)CCN1C(=O)c2cccc3c(N)ccc(c23)C1=O	10	2	0	5	6	24*
Cc1c(CCO)c(=O)n(-c2ccccc2)n1S(=O)(=O)c1c(Cl)cc(Cl)cc1Cl	22	5	37*	-1	2	-5
N#Cc1ccc(Nc2nc(-c3ccc(O)cc3O)cs2)cc1C(F)(F)F	61*	-6	/	/	8	-1
O=C(CCl)N(c1ccccc1)C1CCCCC1	-6	3	67*	-3	3	2
COc1cc2c(cc1NC(=S)Nc1ccccc1C)oc1ccccc12	6	-3	-5	5	-5	-6
COc1ccc(NC(=O)CN(C)C(=O)CSc2nc3ccccc3s2)cc1	-9	-6	-21	0	-9	-23
Cn1c2ccccc2c2cc(/C=N/NC(=O)c3ccc(N)cc3)ccc21	40*	-1	-10	17	-3	0
CC1CCN(CC(=O)N2CCc3ccccc32)CC1	-2	0	4	1	0	-2
O=C(CCl)NCc1cc(-c2ccc(Cl)cc2)no1	0	2	89*	1	7	0
